# Source: PubChem BioAssay (NCI)
# Compounds without any hit were thinned out: in the full panel of roughly 83,000, 20% have a hit.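 Cell lines were cultured in 96-well plates, exposed to a single compound concentration, and assessed for percent growth 48 hours later.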 Unmarked numbers belong to inactive results. Calls of active or inactive are those of the source. Rule for the calls: active = growth percent below 10; inactive = the rest.
# System: MDA-MB-468 breast
# Test: NCI-60 one-dose screen, 48 h (100 = growth as untreated, 0 = no growth, -100 = all killed)
# Conditions: 10 µM unless noted
row,SMILES,growth
1,CCN(CC)CCCN1C(=O)c2c(c(C)c3c(oc4ccc(O)cc43)c2C)C1=O,75.7%
2,CCOC(=O)C1=CSC2=NC3=C(CCC/C3=C\c3ccc(Cl)cc3)C(c3ccc(Cl)cc3)N12 (stereo not given),84.9%
3,O=C(NCCCCNC(=O)OCc1ccc2c(Cl)cc(Cl)c(O)c2n1)OCc1ccc2c(Cl)cc(Cl)c(O)c2n1,-5.78% (active)
4,COc1cc(C=C2C(=O)N(C)C(=O)N(C)C2=O)cc(CN2CCCCC2)c1O,104%
5,Cc1cc(Br)ccc1-n1cc(C#N)c(N)c1C(=O)c1ccc(Br)cc1,93.4%
